Our source for the binding signal values is PMC5700166.

For this assay, the target named is T1, GST-Dm-Relish (Drosophila melanogaster, UniProt Q94527 99-473).
T1 sequence: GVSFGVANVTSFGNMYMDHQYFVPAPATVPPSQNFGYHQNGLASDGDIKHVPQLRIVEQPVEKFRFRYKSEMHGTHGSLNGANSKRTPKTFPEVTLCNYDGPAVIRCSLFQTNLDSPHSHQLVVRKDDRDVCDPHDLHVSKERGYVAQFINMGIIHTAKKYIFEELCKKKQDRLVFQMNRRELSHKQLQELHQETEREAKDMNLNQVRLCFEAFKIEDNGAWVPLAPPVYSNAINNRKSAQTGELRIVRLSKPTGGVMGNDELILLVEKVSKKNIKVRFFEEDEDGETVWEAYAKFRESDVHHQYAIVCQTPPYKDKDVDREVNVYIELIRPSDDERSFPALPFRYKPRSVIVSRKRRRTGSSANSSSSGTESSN
As to the kind of experiment: protein-binding microarray (PBM); PBM: ~300 nM protein, 6 mM HEPES pH 7.8, 80 mM KCl, 0.5 mM EDTA, 0.5 mM EGTA, 6% glycerol, 35 ng/ul poly-dIdC, 1% milk, 1 h, room temperature; Ap Aiptasia and Nv Nematostella (sea anemones) / Co Capsaspora / Aq Amphimedon (sponge) / Dm Drosophila / Hu human; RHD is the Rel homology domain; high values mean tight binding. Conditions: dsDNA, one strand shown.
“CCGATTAACATCAGGAAAATACATGATGTTAATCGGGTCTTGATTCGCTTGACGCTGCTG” had a binding signal of 4.66 z-score.
The same measure for “CCGATTAACATCAGGAATTCACATGATGTTAATCGGGTCTTGATTCGCTTGACGCTGCTG”: 5.7 z-score; for “CCGATTAACATCAGTAGTTTCCATGATGTTAATCGGGTCTTGATTCGCTTGACGCTGCTG”: 1.79 z-score.
For the sequence “CCGATTAACATCAGGAATTTATATGATGTTAATCGGGTCTTGATTCGCTTGACGCTGCTG”, the binding signal turned out to be 1 z-score.
Take “CCGATTAACATCAAAATTCCAGGTGATGTTAATCGGGTCTTGATTCGCTTGACGCTGCTG”: the binding signal came out at 1.13 z-score.
With “CCGATTAACATCAAGTAATTTTCTGATGTTAATCGGGTCTTGATTCGCTTGACGCTGCTG”, the binding signal came out at 1.86 z-score.
The result for “CCGATTAACATCAGTGTGCTTCTTGATGTTAATCGGGTCTTGATTCGCTTGACGCTGCTG” reads 1.67 z-score; that for “CCGATTAACATCAAAGGAAATTCTGATGTTAATCGGGTCTTGATTCGCTTGACGCTGCTG”, 1.56 z-score.
For “CCGATTAACATCAAGTATTTTCCTGATGTTAATCGGGTCTTGATTCGCTTGACGCTGCTG”, the binding signal worked out at 1.84 z-score.
The result for “CCGATTAACATCAAGTTTTTTCCTGATGTTAATCGGGTCTTGATTCGCTTGACGCTGCTG” reads 1.98 z-score; that for “CCGATTAACATCACGTTATTTCCTGATGTTAATCGGGTCTTGATTCGCTTGACGCTGCTG”, 1.09 z-score; that for “CCGATTAACATCATGGTACTTGTTGATGTTAATCGGGTCTTGATTCGCTTGACGCTGCTG”, 1.26 z-score.
The result for “CCGATTAACATCACCTCTCGCGCTGATGTTAATCGGGTCTTGATTCGCTTGACGCTGCTG” reads 1.25 z-score.
Take “CCGATTAACATCACAACGGAATGTGATGTTAATCGGGTCTTGATTCGCTTGACGCTGCTG”: the binding signal turned out to be 1.37 z-score.
“CCGATTAACATCAGGCCTTTCCATGATGTTAATCGGGTCTTGATTCGCTTGACGCTGCTG” registered a binding signal of 1.71 z-score.
“CCGATTAACATCACAATACACGCTGATGTTAATCGGGTCTTGATTCGCTTGACGCTGCTG” had a binding signal of 1.05 z-score.
“CCGATTAACATCACGTGGATTCCTGATGTTAATCGGGTCTTGATTCGCTTGACGCTGCTG” had a binding signal of 1.66 z-score.
The result for “CCGATTAACATCAGTAATTTACATGATGTTAATCGGGTCTTGATTCGCTTGACGCTGCTG” reads 6.73 z-score; that for “CCGATTAACATCAGTACATTCCATGATGTTAATCGGGTCTTGATTCGCTTGACGCTGCTG”, 2.01 z-score; that for “CCGATTAACATCAAGTGATTTCCTGATGTTAATCGGGTCTTGATTCGCTTGACGCTGCTG”, 4.18 z-score.
“CCGATTAACATCACGGAATTCACTGATGTTAATCGGGTCTTGATTCGCTTGACGCTGCTG” displayed a binding signal of 2.4 z-score.
The result for “CCGATTAACATCACTGGAAATTCTGATGTTAATCGGGTCTTGATTCGCTTGACGCTGCTG” reads 1.59 z-score.
The same measure for “CCGATTAACATCACCGAATTTGGTGATGTTAATCGGGTCTTGATTCGCTTGACGCTGCTG”: 1.44 z-score; for “CCGATTAACATCACGGAAAATACTGATGTTAATCGGGTCTTGATTCGCTTGACGCTGCTG”: 1.21 z-score.
Sequence “CCGATTAACATCAAATAAATTCCTGATGTTAATCGGGTCTTGATTCGCTTGACGCTGCTG” displayed a binding signal of 1.27 z-score.
The result for “CCGATTAACATCAAGTAGTTTCCTGATGTTAATCGGGTCTTGATTCGCTTGACGCTGCTG” reads 2.37 z-score; that for “CCGATTAACATCAAAAAACCGTTTGATGTTAATCGGGTCTTGATTCGCTTGACGCTGCTG”, 1.2 z-score; that for “CCGATTAACATCAAGTACATTCCTGATGTTAATCGGGTCTTGATTCGCTTGACGCTGCTG”, 2.21 z-score.
The sequence “CCGATTAACATCAAATGTACTAATGATGTTAATCGGGTCTTGATTCGCTTGACGCTGCTG” yielded a binding signal of 1.5 z-score.
The same measure for “CCGATTAACATCAGGATTTTACATGATGTTAATCGGGTCTTGATTCGCTTGACGCTGCTG”: 3.35 z-score; for “CCGATTAACATCAAGTGAATTCCTGATGTTAATCGGGTCTTGATTCGCTTGACGCTGCTG”: 3.49 z-score.
The same measure for “CCGATTAACATCAGTGAACCACATGATGTTAATCGGGTCTTGATTCGCTTGACGCTGCTG”: 5.69 z-score; for “CCGATTAACATCACCCGAGTGCGTGATGTTAATCGGGTCTTGATTCGCTTGACGCTGCTG”: 1.01 z-score.
Sequence “CCGATTAACATCAAGGAAAATACTGATGTTAATCGGGTCTTGATTCGCTTGACGCTGCTG” came in with a binding signal of 1.2 z-score.
“CCGATTAACATCAATAAATGTACTGATGTTAATCGGGTCTTGATTCGCTTGACGCTGCTG” showed a binding signal of 1.14 z-score.
The same measure for “CCGATTAACATCAGGAAATTCACTGATGTTAATCGGGTCTTGATTCGCTTGACGCTGCTG”: 1.48 z-score.
On to “CCGATTAACATCAAGTACAACGGTGATGTTAATCGGGTCTTGATTCGCTTGACGCTGCTG”, for which the binding signal turned out to be 1.44 z-score.
The same measure for “CCGATTAACATCAGTTTTTTCCATGATGTTAATCGGGTCTTGATTCGCTTGACGCTGCTG”: 1.54 z-score.
In the case of “CCGATTAACATCAGGAAAACACATGATGTTAATCGGGTCTTGATTCGCTTGACGCTGCTG”, the binding signal was determined as 2.56 z-score.
